High-throughput results: PubChem BioAssay, National Center for Advancing Translational Sciences (NCATS)
Most compounds without a hit are left out; they make up all but 9.5% or so of the library.
ALDH1A1 block: blocks purified human ALDH1A1 activity. P00352. Purified ALDH1A1, NADH fluorescence, propionaldehyde substrate. Potency, µM (highest dose often 75.3 µM), for the others: top-dose activity, negative = inhibition, hits mostly inhibitors. actives 7.3% (n = 220,000); active = well fitted inhibition curve with a large enough effect, not every such curve was filed as active; inconclusive = small, poorly fitted or top-dose-only effect, or another doubt; inactive = no such curve, though single readings can be large or run the other way;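 note: plate controls were no enzyme wells and a reference inhibitor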
Tau fibril FP: blocks human tau fibril formation measured by polarization; K18 P301L tau heparin fibrillization, Alexa594 FP, 6 h; Potency, µM (series often up to 57.7 µM), without a hit: top-dose activity, negative = inhibition, most hits filed as inhibitors; actives 0.39% (n = 280,000); AID 1468; note: nearly all actives have a fitted effect of over 55% in size
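Human tau K18 […] P301L fragment, 15 uM unlabeled plus 0.24 uM Alexa 594-labeled tau (final), with compound and 20 uM heparin in 100 mM sodium acetate pH 7; 6 hr at 37 C, then Alexa 594 FP read.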
Tau ThT inhib: blocks human tau fibril formation measured by thioflavin T. Potency, µM (series often up to 57.4 µM), without a hit: top-dose activity, negative = inhibition, hits mostly inhibitors. P10636. recombinant tau K18 P301L, heparin-induced fibrillization, ThT fluorescence. actives 2.1% (n = 270,000); note: nearly all actives have a fitted effect of over 55% in size
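Recombinant human tau K18 fragment […] carrying P301L, 15 uM unlabeled plus 0.24 uM Alexa 594-labeled, was fibrillized with 20 uM heparin in 100 mM sodium acetate pH 7 for 6 hr at 37 C; 30 uM ThT fluorescence read after 1 hr.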
Tau fluor cs: counter-screen for tau fibril formation inhibitors; tau K18 P301L Alexa594 fluorescence, heparin fibrillization; Potency, µM (doses to about 57.7 µM), inactives show at the highest dose activity change, negative = decrease; actives 0.93% (n = 280,000); note: nearly all actives have a fitted effect of over 55% in size
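Human tau K18 P301L (15 uM unlabeled, 0.24 uM Alexa 594-labeled) in 100 mM sodium acetate pH 7 with 20 uM heparin, 6 hr at 37 C. ThT 30 uM added, 1 hr ambient; Alexa 594 FP and total fluorescence read at 555/632 nm.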
NPSR antagonist: neuropeptide S receptor (human) antagonism, cAMP | Q6W5P4 | CHO-NPSR cells, cAMP TR-FRET, antagonist mode | Potency, µM (titrated, usually from 38.3 µM), without a hit: at the top dose activity change, negative = inhibition, usual class: inhibitors | actives 1% (n = 220,000) | AID 1461; note: nearly all actives have a fitted effect of over 50% in size
Target sequence (Q6W5P4 whole entry, looked up): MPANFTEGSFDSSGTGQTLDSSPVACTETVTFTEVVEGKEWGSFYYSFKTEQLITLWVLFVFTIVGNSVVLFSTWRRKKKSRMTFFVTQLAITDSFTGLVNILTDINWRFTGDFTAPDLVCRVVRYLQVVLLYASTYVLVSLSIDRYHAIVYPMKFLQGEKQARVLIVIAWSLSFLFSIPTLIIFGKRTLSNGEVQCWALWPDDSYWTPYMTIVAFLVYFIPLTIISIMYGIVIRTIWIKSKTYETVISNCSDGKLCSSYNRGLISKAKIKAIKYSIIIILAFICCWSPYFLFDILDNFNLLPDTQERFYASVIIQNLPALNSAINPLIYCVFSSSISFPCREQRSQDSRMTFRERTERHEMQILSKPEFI
HPGD inh: HPGD (human) dehydrogenase inhibition; P15428; purified HPGD, NADH fluorescence kinetic, PGE2 substrate; Potency, µM, inactives show at the top dose activity change, negative = inhibition, hits mostly inhibitors; actives 4.3% (n = 150,000); active = well fitted inhibition curve with a large enough effect, not every such curve was filed as active; inconclusive = small, poorly fitted or top-dose-only effect, or another doubt; inactive = no such curve, though single readings can be large or run the other way
Target sequence (P15428 whole entry, looked up): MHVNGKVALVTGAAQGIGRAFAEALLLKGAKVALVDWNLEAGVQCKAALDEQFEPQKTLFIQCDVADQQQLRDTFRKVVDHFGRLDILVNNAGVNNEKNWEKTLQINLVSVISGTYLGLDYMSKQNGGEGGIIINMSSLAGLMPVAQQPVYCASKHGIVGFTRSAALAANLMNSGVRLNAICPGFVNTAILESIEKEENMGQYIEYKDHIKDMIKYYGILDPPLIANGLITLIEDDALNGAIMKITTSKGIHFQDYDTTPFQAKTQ
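20 nM HPGD preincubated 15 min at room temperature with compound in 50 mM Tris-HCl pH 8, 0.01% Tween 20. Started with 1 mM NAD+ and 30 uM prostaglandin E2; NADH fluorescence (360/450 nm) read 5 times over 30-s intervals, last minus first.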
The depositor's hits bear a star; u = inconclusive; x = not tested or not shown; [ ] = dose if it differs, or a comment. Unless noted, calls come from the whole dose curve; as a rule, active = well fitted curve in the direction sought with a large enough effect; inconclusive = small, poorly fitted or top-dose-only effect, or another doubt; inactive = no such curve, though single readings can be large; an effect the other way counts as inactive or inconclusive. Unless noted, % is set by controls: 0 for no effect and ±100 for the full control effect; potency is the fitted concentration of half-maximal effect.

SMILES | ALDH1A1 block | Tau fibril FP | Tau ThT inhib | Tau fluor cs | NPSR antagonist | HPGD inh
COc1ccc(N2CCN(C(=O)C(C)(C)Oc3ccc(Cl)cc3)CC2)cc1 | 10µM* | 9% | u | -13% | u | -14%
CC1(c2ccccc2)NC(=O)N(CC(=O)NC(=O)NC2CCCC2)C1=O (stereo not drawn) | 13µM* | 1% | 10% | 2% | -22%[46.1 µM] | -10%
COc1ccc2c(c1)CCc1c(C(=O)Nc3c(C)nn(Cc4c(Cl)cccc4Cl)c3C)noc1-2 | x | -11% | u | u | x | x
Cc1ccc(S(=O)(=O)NCC(=O)OCN2C(=O)c3ccccc3C2=O)cc1 | 4µM* | -4% | -14% | -6% | -4%[46.1 µM] | -6%
COC(=O)c1ccccc1S(=O)(=O)N1CCc2nc(-c3ccccc3)c3c(c2C1)CO[C@@H](C)C3 | u | -1%[11.6 µM] | 3%[11.5 µM] | 0%[11.6 µM] | x | -10%
Cc1cnc(C(=O)OCC(=O)NCc2ccc3c(c2)OCO3)cn1 | 1% | u | -4% | -10% | 16% | x
O=C(CN1CCCCC1)Nc1ccccc1Oc1ccccc1 | x | -5% | -12% | -8% | 8%[7.67 µM] | x
CCOc1ccccc1Nc1nc(-c2sc(NC(=O)c3ccc([N+](=O)[O-])cc3)nc2C)cs1 | 0.79µM* | u | 3.5µM* | 7.9µM*[quencher] | -10%[46.1 µM] | -3%
CCCN(CCC)C(=O)c1c[nH]c2ccc(S(=O)(=O)N(C)c3ccc(OCC)cc3)cc2c1=O | x | -9% | -4% | -21% | x | x
Cc1ccc(CNC(=O)CCc2c(C)nc3c(-c4ccc(F)cc4)c(C)nn3c2C)cc1 | x | -1% | 9% | -2% | x | x
COc1ccc(-c2ccc(=O)n(CC(=O)Nc3ccc(C(=O)NC4CC4)cc3)n2)cc1OC | 6% | 0% | -1% | 1% | -9%[46.1 µM] | 16µM*
Cc1nc2c(-c3ccccc3)c(C)nn2c(C)c1CCC(=O)N1CCN(c2ccccc2)CC1 | x | 9% | u | -15% | x | x
COc1ccc(OC)c(CC(NC(C)=O)C(=O)NC2CCN(c3cc(C)nc4ncnn34)CC2)c1 (stereo not drawn) | 8% | -3% | 0% | 6% | -33% | x
O=C(CSCCO)Nc1ccc(C2CCCCC2)cc1 | 7.1µM* | -3% | -1% | -10% | 4%[46.1 µM] | 4.5µM*
CN(C(=O)c1ccc2c(c1)C(=O)N(CCC1=CCCCC1)C2=O)C1CCCCC1 | 0.79µM* | 2% | u | -20% | u | 14µM*
Cc1ccc(S(=O)(=O)N(CC(=O)N2CCC(C)CC2)c2cccc(C)c2)cc1 | 11µM* | 1% | 1% | -3% | -27%[46.1 µM] | -9%
Cc1cccc(NCCC(=O)c2ccc([N+](=O)[O-])cc2)c1C | 0.18µM* | 2% | u | 8.9µM*[quencher] | -4% | x
Cc1ccc(-c2cc(C(=O)N3CCN(C(=O)c4ccco4)CC3)no2)cc1 | -2% | 4% | u | -6% | 6%[46.1 µM] | -8%
Cc1ccc(/C=N/n2c(COc3ccccc3)n[nH]c2=S)s1 | u | 4% | -1% | -1% | u | 2.2µM*
BrC(/C=C\c1ccccc1)=N/Nc1nc(N2CCOCC2)nc(N2CCOCC2)n1 | -6% | u | u | -22% | -29% | x
[O-]/C(=C(\C(=S)Nc1ccc(SC(F)F)cc1)[n+]1cccc(CO)c1)c1ccc(Cl)s1 | u | -12% | 25µM* | u | -32% | x
Cc1ccc(S(=O)(=O)NNC(=O)c2ccccc2O)cc1 | -3% | -7% | 4% | 10% | 20% | u
O=C1N=NC2=C1c1c3ccccc3c(O)n1CC2 | -3% | -2% | -2% | 11% | 35% | x
COc1ccc(Oc2ncc3ncc(=O)n(CCc4ccccc4)c3n2)cc1 | 0.89µM* | x | x | x | x | -4%
COc1ccc(C2C(CC(=O)O)=C(O)C(=O)N2c2ccccc2)cc1 (stereo not drawn) | 18µM* | -8% | -12% | -11% | -3%[46.1 µM] | -23%
SMILES | ALDH1A1 block | Tau fibril FP | Tau ThT inhib | Tau fluor cs | NPSR antagonist | HPGD inh
COC(=O)c1cc2sc(C)cc2n1CC(=O)Nc1ccc(C)cc1Cl | x | 1% | 3% | -7% | x | x
Cc1ccc2c(c1)N/C(=C(\C=C(/Cl)[N+](=O)[O-])[N+](=O)[O-])N2 | u | -8% | 18µM* | u | -5% | x
COc1ccc(Cl)cc1NC(=O)Cn1c(=O)n2nc(-c3ccccc3)nc2c2ccccc21 | x | -1% | -2% | -9% | x | x
CC(C)C(=O)NCCCc1ccccc1 | 6% | 0% | -5% | 0% | 0%[46.1 µM] | -15%
O=C(N[C@@H](c1ccccc1)[C@@H]1C[C@H]1C(=O)NCc1ccccc1)OCc1ccccc1 | u | -3% | -12% | -14% | x | -3%
COc1ccc2c(c1)c(=O)cc(-c1ccccc1)n2C | u | 2% | -1% | 0% | u | u
Cc1[nH]c2ccccc2c1SCCNC(=O)c1ccccc1F | x | 8% | u | 25µM*[quencher] | x | x
C=C(C(C)=O)C(O)/C=C/c1ccco1 (stereo not drawn) | -14% | u | u | -11% | x | -7%
O=C(c1ccc2c(c1)OCCCO2)c1cccs1 | -13% | -4% | -10% | -6% | 8%[46.1 µM] | 14µM*
CCOc1ccc2c(c1)c1nnc(SCC(=O)N3CCC(C)CC3)nc1n2C | u | -5% | -6% | 14% | -5%[46.1 µM] | 3.5µM*
Cc1nc(-c2ccc(F)cc2)sc1CCNC(=O)Cc1ccc(F)cc1 | x | -5% | 1% | -10% | x | x
CCOc1ccccc1C(=O)Nc1ccc2nc3c(c(Nc4ccc(OC)c(OC)c4)c2c1)CCCC3 | x | 5% | 10µM* | u | x | x
CCOc1ccc(/C=C2/SC(=O)NC2=S)cc1 | u | -4% | 3.2µM* | u | -49% | 13µM*
CCc1cccc(NC(=O)C2CCC(CNS(=O)(=O)c3ccc(Br)s3)CC2)c1 (stereo not drawn) | x | -12% | -6% | u | x | x
O=C(/C=C/c1c[nH]c2ccccc12)c1ccccc1 | 3.2µM* | u | 9% | 0% | -19% | 16µM*
COc1ccc(CN(C)C(=O)COC(=O)c2ccc3c(c2)OCO3)cc1OC | -11% | -5% | -6% | -8% | -3%[46.1 µM] | -13%
O=C1C=C(NCCc2cc(Br)c(O)c(Br)c2)C(=O)c2ncccc21 | 1.6µM* | x | x | x | x | -11%
COCCn1c(C)cc(C2=NNC(=NC3CC3)SC2)c1C | -3% | 1% | u | -8% | -16% | x
COc1ccc(-c2nn(CCC#N)cc2C=C(C#N)C#N)cc1 | x | -3% | x | 0% | -15% | x
O=C(N/N=C/c1ccc(Cl)cc1Cl)C1CCN(c2ncc(C(F)(F)F)cc2Cl)CC1 | 3.5µM* | 3% | 6% | 9% | -9%[46.1 µM] | -22%
